From the supplement of paper PMC6555819

Each sequence was assayed on VDR:RXRa (NR concentration 270 nM, RXRa partner concentration 90 nM) (assay: PBM binding z-score (relative to random genomic background probes); higher = stronger binding; sequences stand for … in GC…GCGATTGACAGCGTAGAATGAAGG).
Experimental: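 Protein-binding microarray (Agilent 4x180K custom design, double-stranded 60-nt probes: 5' GC cap, 34-nt variable region, 24-nt constant primer region; full probe sequence given). Purified or IVT nuclear receptor:RXRα heterodimers (3:1 NR:RXRα, mostly 270:90 nM) or homodimers were incubated for 1 h in PBS with 2% milk and no ligand, then detected with Alexa488 antibodies. Fluorescence from o1-orientation probes (~5 replicates averaged) was converted to z-scores against 500 random hg19 background probes. Variable regions are seed direct-repeat (DR0–DR5) sites, all their single-nucleotide variants and half-site ablations.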

Row | Sequence | PBM binding z-score
1 | TCTTGTAGATCAACAGGAGGTTAAGCAAGATCGA | 0.529
2 | AGAATGAGGTTTTTAAGATCAGGGAATTGCGGTC | -0.0674
3 | AATACAGGTTCACTAGGCCAGAGTAGGTACGAAT | 3.2
4 | AGAATGAGGTTATACGAAGATCAGGGAAGAAAGT | 1.13
5 | CCTTCTGGGCCATCAGGTCATTGATATCAACGTT | 1.81
6 | AGAACGAGGGCACGCTGAGTGGATAGCAGAGTAG | 0.617
7 | CAAACTAGGTCACGAAAGGACAAAGTCGAATGAC | 4.23
8 | CGTCCAAGGTCAGAGATGTCAGTGAATGCCGAGT | 3.64
9 | ATTCAAAGTTCAGGACGAGGTAACGTAAAGCACG | 3.14
10 | AGTATTAGTTGAGACGAGGGCAACCGATAGGTTG | 0.873
11 | CAAACTAGGTCAAGAGGTCAAAGCCCGCTTCCCG | 5.9
12 | ATATGTAGGTTCTCGGGTCATTCAGTTTGCGCAT | 5.04
13 | TCATATAGGTAATTCAGGTGAAAGTCGGCATCTA | 1.11
14 | CCTCGGAGGACAACAGGAAGTCAGAGCTGCCAGA | -0.718
15 | TCTTGTAGATCAGAGGTTAAGAAAGCCGAAGCCT | 0.673
16 | CATGCAGGGTCAGCTAGGCCAGAGTAGGGACGGC | 3.97
17 | GCTCGGAGGACAAGGTCAGAGTTTTGTCCGTAGA | 1.65
18 | GGAACGAGGGCATTCGAGTTAATAGCATGGCGAT | 2.35
19 | CGTCCAAGGTCAATGCCAGGTCAGTGAAAGCATT | 4.96
20 | ATCTATAGGTAAAGTTCAGTGAAAGATCGATAGA | 1.65

Row | Sequence | PBM binding z-score
21 | CCTGACAGGTGAGAAGGTAACTCAGCCTCGATTA | -0.0801
22 | TCTGCTAGGTCAACGCTGGTCAGCTAATCTGCTA | 1.36
23 | TCTAGTTTGTCACGGAGGTCACACACGACGGGTA | 4.63
24 | TCTTGTAGCTCAATAGAGGTTAAGAAAGTGCGCT | 1.32
25 | GCGACTGTGGCAAAGCAGGTTACCATAAGGTTGG | -0.352
26 | TCGAGTAGGTTACCAAAGGGGCATTCAGCTTTCT | 0.89
27 | TAGCCTAGGTCTTTGGGCCAGTATAGTACGCATC | -0.592
28 | GCTCGGAGGACAAGGTGAGAGCTTTGTCCGTAGA | -0.606
29 | CAAACTAAGTCACAGAGGTCAAAGTCCGTGCGTA | 6.65
30 | TTACCAAGGTGAAAGGTCGATGATGCACGCCTTG | 2.23
31 | ATACCAAGGTGATCGTTAGGTCGTTGATACTAAC | 0.566
32 | TTACCAAGGTGAGCTGAGGGCGTTGATCCAACTC | 1.89
33 | AATACAGGGTCATCGTAGGCTAGAGTACGCACAG | 5.2
34 | AGTCAAAGTTCATCTCGGTAACGTAAGATATGCT | 4.8
35 | CGTCCAAGGTCAAGGTTAGTGAAAGAGACTCGAA | 3.93
36 | GATACACGGTCAGCTAGAGGCCAGAGTATGGAAA | -0.349
37 | TTACCATGGTGAGCTGAGGTCGTTGATCCAACTC | 1.57
38 | CTCGAAAGGTCGTGCCCAGGTGAGTATACCAAAC | 3.33
39 | AGCTCTAGGTAAGACTCAGTTCAGTGAAGAACGC | 0.321
40 | CAAACTAGGTCACGAAAGGTGAAAGTCGAATGAC | 4.19
